The results in this text go back to PubChem BioAssay.

Values without a mark were called inactive. No stated cut-off is given here; in the data, active means inhibition above about 31%; inactive means the rest.

The test in a line: yeast transport mutant growth inhibition pilot in 384-well plates, post-Golgi transport modulator project (AID 636). The conditions noted are these: absorbance 615 nm, about 18 h, hits give high values.
For `CC1Cc2nc(SCC(=O)Nc3ccc(F)cc3F)n(C)c(=O)c2S1` (configuration not stated), the inhibition was -1.78%.
The result for `COC(=O)CCn1nnc(-c2cccs2)n1` reads 3.73%.
The value for `CCN(C#N)c1nc(NC(C)C)nc(NC(C)C)n1` was -4.46%; that for `COc1ccccc1C(=O)Nc1ccc(S(=O)(=O)N2CCCC2)cc1` was -4.93%; that for `COC(=O)c1[nH]c2ccccc2c1NC(=O)CN1CCC(C(N)=O)(N2CCCCC2)CC1` was 1.58%.
The value for `CC(O)c1c(OCc2ccccc2)ncnc1OCc1ccccc1` (configuration not stated) was -2.73%; that for `Cc1c(C(=O)OC(C)C)[nH]c2c1C(=O)CCC2` was 0.39%; that for `CC(C)CNC(=O)C1C2C=CC(C2)C1C(=O)O` (configuration not stated) was -1.33%.
`COc1cccc(Cn2c(Oc3ccccc3)nc3c2c(=O)n(C)c(=O)n3C)c1`: the inhibition is -0.13%.
The value for `CC(C)(C)NC(=O)Cn1nnc(-c2cccs2)n1` was -3.87%; that for `COc1cc(CN2CCN(C(=O)CC(C)C)CC2)cc(OC)c1O` was -1.04%; that for `CCn1c(C)nc2cc(C(=O)OCCC(F)(F)F)ccc21` was -2.44%.
The value for `CCn1c(CC(=O)Nc2cccc(OC)c2)nnc1SCC(=O)Nc1nccs1` was -7.6%; that for `CCOc1cc(NC(=O)c2ccco2)c(OCC)cc1NC(=O)CCC(=O)NCc1cccnc1` was -1.43%.
In the case of `CCN(CC)c1ccc(CNc2ccc(Br)cn2)cc1`, the inhibition was -0.66%.
Regarding `CCOc1ccccc1C(=O)NCCC(=O)O`, the inhibition was -0.66%.
As to `Cc1ccc(-c2csc3nnc(SCC(=O)NCc4ccco4)n23)cc1`, the inhibition is -6.27%.

For orientation: inhibition means the relative decrease from the control value, in per cent.
